Source: PubChem BioAssay AID588342 (National Center for Advancing Translational Sciences (NCATS), 2011)
Among all 360,000 compounds or so, about 25,000 (6.9%) were called active. Where a call stands in place of a potency, no number is given. Another 9% or so got no clear call; they are omitted. Calls come from the whole dose curve; as a rule, active = well fitted inhibition curve with a large enough effect; inconclusive = small, poorly fitted or top-dose-only effect; inactive = flat fitted curve, though single readings scatter. This excerpt belongs to a sample that is enriched for actives.

Biological target: Luciferin 4-monooxygenase (Photinus pyralis) (UniProt P08659)
Assay: qHTS profiling assay for firefly luciferase inhibitor/activator using purifed enzyme and Km concentrations of substrates (counterscreen for miR-21 project); note: nearly all actives have a fitted effect of over 55% in size
Details: purified FLuc, luminescence inhibition; series mostly up to 57.5 µM
Outline: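 Purified P. pyralis luciferase, 10 nM final, with Km-level 10 uM D-luciferin and 10 uM ATP in 50 mM Tris acetate pH 7.5, 10 mM Mg acetate, 0.01% Tween-20, 0.05% BSA; 6-point qHTS titration about 60 µM downward; luminescence read.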
Potency is the fitted concentration of half-maximal effect.

Sequence of Luciferin 4-monooxygenase (Photinus pyralis) (P08659 whole entry, looked up): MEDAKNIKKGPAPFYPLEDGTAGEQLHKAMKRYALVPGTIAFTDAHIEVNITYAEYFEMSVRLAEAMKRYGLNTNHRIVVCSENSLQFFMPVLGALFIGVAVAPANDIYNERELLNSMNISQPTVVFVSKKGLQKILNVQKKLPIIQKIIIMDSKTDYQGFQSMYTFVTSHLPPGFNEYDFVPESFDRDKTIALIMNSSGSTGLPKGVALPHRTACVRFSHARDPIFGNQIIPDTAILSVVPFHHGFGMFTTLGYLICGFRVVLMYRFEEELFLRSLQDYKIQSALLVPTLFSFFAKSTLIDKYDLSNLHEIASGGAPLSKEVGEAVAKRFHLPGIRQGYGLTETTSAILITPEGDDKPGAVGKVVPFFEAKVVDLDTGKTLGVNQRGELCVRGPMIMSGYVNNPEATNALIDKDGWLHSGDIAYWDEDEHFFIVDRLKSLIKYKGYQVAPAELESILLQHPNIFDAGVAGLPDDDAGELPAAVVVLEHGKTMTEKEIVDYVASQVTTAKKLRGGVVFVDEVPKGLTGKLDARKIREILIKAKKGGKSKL

SMILES | Potency
Cc1ccc(C(=O)OCC(=O)NCc2ccc3c(c2)OCO3)s1 | inactive
CCOc1ccc(N(Cc2ccccc2)C(=O)c2nc(SCC)ncc2Cl)cc1 | inactive
COc1ccc(CCNC(=O)c2ccccc2-c2ccccc2C(=O)O)cc1OC | inactive
COc1cccc(C(=O)Nc2nnc(S(=O)(=O)N(C)c3ccccc3)s2)c1 | inactive
O=S(=O)(Nc1ccc(-c2ccc(N3CCOCC3)nn2)cc1)c1cc(Cl)ccc1Cl | 23.9 µM (active)
CCCN(CCC)C(=O)C(Cc1ccccc1)NS(=O)(=O)c1ccc2c(c1)c(=O)n(C)c(=O)n2C (centres undefined) | inactive
Fc1ccc(COc2ccc(-c3nnco3)cc2)cc1 | 13.5 µM (active)
O=S(=O)(Cc1nnnn1-c1ccc(Br)cc1)c1ccc(F)cc1 | inactive
CC(C)[C@H](NC(=O)OCc1ccccc1)C(=O)OCc1ccccc1 | inactive
COc1ccc(CNC(=O)COC(=O)c2ccc(C)c(S(=O)(=O)N3CCOCC3)c2)cc1OC | inactive
CCn1c(SCC(=O)Nc2nc3ccc(OC)cc3s2)nnc1-c1ccoc1C | 10.7 µM (active)
Cc1ccc(CNC(=O)c2c(O)nc3c(C)cccn3c2=O)cc1 | inactive
CCOc1ccccc1C(=O)NC1(C(F)(F)F)NC(=O)N(CCc2ccc(OC)c(OC)c2)C1=O (centres undefined) | inactive
Cc1cc(C(=O)OCC(=O)Nc2nccs2)c2ccccc2n1 | inactive
CCCc1cc(=O)oc2c(C)c(OCC(=O)NCc3ccccn3)ccc12 | inactive
COc1ccccc1-n1c(-c2ccc(C)cc2)cn2c3c(=O)n(C)c(=O)n(C)c3nc12 | inactive
Cc1ccc(S(=O)(=O)c2cn(Cc3ccccc3)c3cc(N4CCCC4)c(F)cc3c2=O)c(C)c1 | inactive
CCc1ccccc1NC(=O)c1cc(-c2ccc3c(c2)OCO3)on1 | inactive
CCCN1C(=O)C(Cc2nc3ccccc3c(=O)n2-c2ccccc2)c2cc(C)ccc21 (centres undefined) | inactive
O=C1N/C(=C/c2cccs2)C(=O)N1Cc1ccc(F)cc1 | inactive
O=[N+]([O-])/C=C1\CCCCCN1 | inactive
O=C(Nc1cccnc1)c1cc(Cl)ccc1Cl | inactive
O=C1N=C(N2CCc3ccccc3C2)S/C1=C\c1ccc(O)cc1 | 16.9 µM (active)
O=S(=O)(Cc1nnnn1-c1ccccc1)c1ccccc1 | inactive
CCN(CC)CCNC(=O)c1ccc(NC(=O)c2cc(-c3ccncc3)nc3ccccc23)cc1 | inactive
NC(=O)c1cc(-c2cccnc2)nc2ccc(Br)cc12 | inactive

SMILES | Potency
Cc1nc(SCC(=O)Nc2ccc(C(=O)O)cc2)n[nH]1 | inactive
CCOC(=O)Cc1csc(SCC(=O)Nc2ccc(C)cc2F)n1 | inactive
COc1cccc(NC(=O)Nc2nnc(N3CCCCC3C)s2)c1 (centres undefined) | 13.5 µM (active)
COc1cc2c(cc1OC)C(COc1ccc(F)cc1)N(C(=O)c1ccccc1F)CC2 (centres undefined) | inactive
CCc1ccc(S(=O)(=O)c2nnn3c2nc(NCc2ccccc2OC)c2cc(Cl)ccc23)cc1 | inactive
CCc1c(C)nc2cc(-c3cccs3)[nH]n2c1=O | 16.9 µM (active)
Cc1cc(/C=N/NC(=O)CC2(C)OCCO2)c(C)n1-c1ccc(Cl)c(Cl)c1 | inactive
O=[N+]([O-])c1ccc(N/N=C/c2ccccc2)cc1 | 19 µM (active)
CSc1ccc(C#N)cc1NC(=O)c1cccc(Cl)c1 | inactive
O=S(=O)(Nc1ccccc1)c1ccc(NS(=O)(=O)c2cccs2)cc1 | inactive
Cc1ccc(NC(=O)c2cnc(SCC(=O)NCC3CCCO3)n(C)c2=O)cc1 (centres undefined) | 9.53 µM (active)
CN1CCN(Cc2c(C(=O)N3CCc4ccccc4C3)nc3ccc(Cl)cn23)CC1 | inactive
O=C(c1ccncc1)N1CCN(c2ccc3ccccc3n2)CC1 | inactive
N#Cc1c(NC(=O)CCCl)sc2c1CCCCC2 | inactive
COCCN(Cc1ccccc1)C(=O)Cc1ccc(S(=O)(=O)N2CCOCC2)s1 | inactive
CC(C)NC(=O)NCCCCCCS(C)=O (centres undefined) | inactive
COc1ccc(Cn2c(=S)[nH]c3cc(C(=O)N4CCCCC4)ccc3c2=O)cc1 | inactive
c1ccc(C2=Nc3cccc4cccc(c34)N2)cc1 | 15.1 µM (active)
Cc1ccc2[nH]c3c(=O)n(CC(=O)NC(C)C)ncc3c2c1 | inactive
COC(=O)c1cc(=O)n(-c2c(Cl)cc(C(F)(F)F)cc2Cl)[nH]1 | inactive
COc1ccc(OC)c(NC(=O)CSc2nc3ccccc3nc2N2CCCCC2)c1 | inactive
Cc1ccc(-n2ncc3c(=O)[nH]cnc32)c(C)c1 | inactive
O=S(=O)(NCCc1csc(-c2ccccc2)n1)c1cccnc1 | inactive
Oc1ccc2ccccc2c1N=Nc1nccs1 | 19 µM (active)
Cc1ccc(/C=N/NC(=O)COc2ccccc2-c2ccccc2)cc1 | inactive
CCOc1ccc(N/C=C/C(=O)c2ccccc2)cc1 | 0.269 µM (active)

SMILES | Potency
O=C(Cn1c(=O)n(Cc2ccccc2)c(=O)c2sc3ccccc3c21)Nc1ccccc1F | inactive
COc1ccc(CNC(=O)c2cc3c(=O)[nH]c4ccccc4c3s2)cc1 | inactive
CN(C(=O)CSc1nc2ccccc2n1Cc1ccccc1C#N)c1ccccc1 | inactive
CCC(C)NC(=O)Cn1c(=O)n(-c2ccc(Cl)cc2)c(=O)c2c3c(sc21)CCCC3 (centres undefined) | inactive
Cc1ccc(-c2cnc(C3CC3)o2)cc1S(=O)(=O)Nc1cccc(C)c1C | inactive
O=C(CSc1nc2ccccc2[nH]1)Nc1nc(-c2ccccc2)c(-c2ccccc2)o1 | inactive
COc1ccc(Br)cc1CN1CCN(C(=O)c2cccc(OC)c2OC)CC1 | inactive
CCOc1ccc(S(=O)(=O)Nc2ccc(C(=O)NCCCN3CCCC3=O)cc2)cc1 | inactive
COc1ccc([C@H]2CC(=O)C=C(c3ccc(CO)cc3)C2)cc1 | inactive
O=C(Nc1ncc([N+](=O)[O-])s1)C1COc2ccccc2O1 (centres undefined) | 21.3 µM (active)
CC(C)(C)n1nc2c(c1NC(=O)c1cc3ccccc3o1)CSC2 | inactive
Cc1nnc(NC(=O)c2ccc3nccnc3c2)s1 | 15.1 µM (active)
COc1ccc(C2CC(=O)N(Cc3ccccc3C)c3c2c(C)nn3-c2nc(C)cc(C)n2)c(OC)c1 (centres undefined) | inactive
Cc1ccc(NC(=S)N2CCN(c3ncccn3)CC2)cc1C | inactive
COc1ccc(/C=C/C(=O)c2ccc(OC)cc2O)cc1 | 7.57 µM (active)
COc1ccc(C(=O)NCc2cn3ccccc3n2)cc1 | inactive
CC(C)(C)NC(=O)c1cc(NC(=O)c2ccco2)cc(NC(=O)c2ccco2)c1 | inactive
Cc1ccc(N/N=C2\COC(C)(C)CC2=O)cc1 | 7.57 µM (active)
Cc1cc2nc(NC(=O)c3ccc(S(=O)(=O)N4CCOCC4)cc3)sc2cc1C | inactive
CCOC(=O)c1c(C)[nH]c(C(=O)OCC(=O)c2ccc(OC)cc2OC)c1C | inactive
NC(=O)C1CCN(C(=O)c2ccc(-c3ccccc3)cc2)CC1 | inactive
CCS(=O)(=O)n1nc(-c2ccccc2)nc1SCc1ccccc1 | 10.7 µM (active)
CN(Cc1ccccc1)C(=O)c1cn(C)c2ccc(S(=O)(=O)N3CCCCC3)cc2c1=O | inactive
CC(NC(=O)c1cc2c(=O)n3ccccc3nc2n(C(C)C)c1=N)c1ccccc1 (centres undefined) | inactive
CN(Cc1ccccc1)c1ncnc2onc(-c3ccc(F)cc3)c12 | inactive
CCCCCCSc1nsc(N)n1 | 26.9 µM (active)

SMILES | Potency
Cc1ccccc1C(=O)Nc1ccc(N2CCCCCC2)cc1 | 10.7 µM (active)
O=C(CSCc1ccccc1)N1CCc2ccccc21 | 2.39 µM (active)
Cc1cc(-c2csc(N)n2)c(C)n1-c1ccccc1 | 19 µM (active)
COc1ccc(C(C#N)Nc2ccc(C)cc2)cc1 (centres undefined) | 1.69 µM (active)
CCN1C(=O)/C(=C2\SC(N3CCCCC3)=NC2=O)c2ccccc21 | 3.38 µM (active)
Cc1ccc(NC(=O)Nc2nnc(-c3ccncc3)s2)cc1 | inactive
CCOc1ccc(NC(=O)COc2ccc(C(=O)N3CCC(C(N)=O)CC3)cc2OC)cc1 | inactive
CC(C)(C)C(=O)c1cnc(Nc2ccccc2)s1 | 6.01 µM (active)
Cc1ccc(-n2nc(C)c3c(C)cc(=O)n(CC(=O)Nc4ccc(C(C)C)cc4)c32)cc1 | inactive
COc1ccc(OC)c(C(O)c2nc3ccccc3n2C)c1 (centres undefined) | inactive
CCOc1ccccc1NC(=O)Cn1c2ncccc2c(=O)n1-c1ccc(C)c(C)c1 | inactive
O=C(Nc1cccnc1)c1noc2c1CCCCC2 | 7.57 µM (active)
CCN(CC(=O)Nc1ccccc1C(F)(F)F)C(=O)C1CCN(C(=O)Nc2ccccc2)CC1 | inactive
COc1cccc(OCCn2c(-c3ccc(Br)cc3)nc3ccccc3c2=O)c1 | inactive
COc1ccc(-c2nn(CC(=O)Nc3ccccc3F)c3c2cnc2ccc(F)cc23)cc1 | inactive
Cc1nc2ccc(S(=O)(=O)N(C)CC(=O)NC(C)c3ccccc3)cc2s1 (centres undefined) | inactive
CCOC(=O)CNC(=O)CSc1nc2cccnc2n1CC | inactive
CN(C)c1cc(N)c2ccccc2n1 (tested in a mixture with another compound) | inactive
CCOc1ccc(-n2nc3ccc(NC(=O)c4ccc(OC)c(Cl)c4)cc3n2)cc1 | inactive
COc1ccc(OCc2ccc(-c3nc(C#N)c(N4CCN(c5ccccc5)CC4)o3)o2)cc1 | inactive
CCOc1cc2[nH]c(=O)n(Cc3ccc(C(=O)NCCN(CC)CC)cc3)c(=O)c2cc1OCC | inactive
O=C(C1COc2ccccc2O1)N(Cc1cccnc1)c1nc2c(F)cc(F)cc2s1 (centres undefined) | inactive
O=C(c1ccc(Cl)c(S(=O)(=O)N2CCCCC2)c1)N1CCCCCC1 | inactive
O=C(NCc1ccc(F)cc1)c1ccc2nc(N3CCCCC3)sc2c1 | inactive
CCN(CC)S(=O)(=O)c1ccc(N2CCOCC2)c(NC(=O)c2ccc(=O)n(C)n2)c1 | inactive
OCC1(Cc2ccccc2)CCN(Cc2cc3ccccc3o2)CC1 | inactive
